Test results as given in PubChem BioAssay AID772 (SRMLSC, 2007).
In all, about 3,300 compounds went through this assay and about 20 (0.6%) were called active. This is one part of a sample in which actives are shown more often than they occur.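 The calls were made as follows: active = growth inhibition above 90%, meaning viable cell count cut by more than 90% versus vehicle controls; inactive = growth inhibition below 90%.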

Test: HT29 colon tumor cell growth inhibition, primary screen, imaging, high content imaging, 72 h, CellTiter-Glo (AID 772);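 as to condensed nuclei: condensed means nuclear area below control median minus 1.5 SD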
Settings: HCS imaging cell count, at 10 µM, stronger effect = higher value; for condensed nuclei: measured here: percent cells with condensed nuclei
[1] = measured here: ATP CellTiter-Glo viability

| Compound | growth inhibition | growth inhibition [1] | condensed nuclei |
| --- | --- | --- | --- |
| CCN(CC)CCCNC(=O)c1c(O)c2ccccc2n(Cc2ccccc2)c1=O | 84.5% (inactive) | 95.7% | 16% |
| COc1ccc(C2SCC(=O)Nc3c2c(=O)[nH]n3C2CCCCC2)cc1 (stereo not given) | 1.43% (inactive) | -9.94% | 12.4% |
| COCC(C)OC(=O)c1c(N)n(Cc2ccco2)c2nc3ccccc3nc12 (stereo not given) | 44.2% (inactive) | 19.7% | 1.26% |
| Clc1ccc(CSC(Cn2ccnc2)c2ccc(Cl)cc2Cl)cc1 (stereo not given) | 57.5% (inactive) | 71.7% | 13.6% |
| CC(C)(C)OC(=O)c1c(N)n(Cc2ccco2)c2nc3ccccc3nc12 | 44.5% (inactive) | 20.9% | 4.1% |
| COCCOC(=O)c1c(N)n(Cc2ccco2)c2nc3ccccc3nc12 | -33.9% (inactive) | -49.5% | 3.83% |
| CCCCn1c(O)c(C=NCCN2CCCCC2)c(=O)[nH]c1=O | 4.76% (inactive) | -24.2% | 0.91% |
| CCCCOCCCn1c(N)c(C(=O)OCCOC)c2nc3ccccc3nc21 | 95.3% (active) | 57.5% | 17.2% |
| CC(C)OC(=O)c1c(N)n(Cc2ccco2)c2nc3ccccc3nc12 | 31.4% (inactive) | -17.3% | 3.52% |
| CCCCOCCCn1c(N)c(C(=O)OC(C)COC)c2nc3ccccc3nc21 (stereo not given) | 91.4% (active) | 77.2% | 11% |
